JMJD2E inh: blocks human JMJD2E demethylase activity; 1.6% of 230,000 active; Potency, µM (series often up to 57.1 µM), most hits filed as inhibitors; JMJD2E catalytic domain, FDH-coupled NADH fluorescence (FDH is formaldehyde dehydrogenase); B2RXH2; further: nearly all actives have a fitted effect of over 50% in size
HTT aggregate: reduces HttQ103-GFP aggregates in PC12 cells; PC12 HttQ103-GFP aggregates, Acumen cytometry, 40 h; Potency, µM (top dose mostly 46.1 µM), most hits filed as inhibitors; 1.1% of 220,000 active; AID 1688; active means well fitted curve in the direction sought with a large enough effect; inconclusive means small, poorly fitted or top-dose-only effect, or another doubt; inactive means no such curve, though single readings can be large; an effect the other way counts as inactive or inconclusive; further: nearly all actives have a fitted effect of over 60% in size
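Compounds (qHTS titration) were added to PC12 cells expressing an ecdysone-driven HTT exon 1 Q103–GFP fusion after induction with 100 nM tebufenozide. Aggregate formation was measured as GFP objects in cell lysates.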
LMNA splice mod: changes lamin A minigene splicing in HeLa cells; HeLa LMNA splicing GFP/RFP minigene ratio, 48 h; Potency, µM (highest dose often 46.1 µM), hits mostly inhibitors; 0.01% of 200,000 active; AID 1487; active means well fitted inhibition curve with a large enough effect in the signal ratio, with a control signal flat, not every such curve was filed as active; inconclusive means small, poorly fitted or top-dose-only effect, or effect the other way, or a change in a side signal; the % refers to the signal ratio
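Read-out is the ratio of GFP to DsRed2 object intensity, acquired by 488 nm laser-scanning cytometry on HeLa lamin A-EGFP minigene reporter cells. Compound incubation 48 hrs at 37 °C in Opti-MEM with 2% FBS; DMSO 0.5% final.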
HTT ATP protect: Huntington cell model cytoprotection by ATP luminescence. PC12 HTT-Q103 induced, cytoprotection, ATP luminescence, 40 h. Potency, µM (series often up to 56.4 µM), hits mostly activators. 0.14% of 230,000 active. AID 1471; active means well fitted curve in the direction sought with a large enough effect; inconclusive means small, poorly fitted or top-dose-only effect, or another doubt; inactive means no such curve, though single readings can be large; an effect the other way counts as inactive or inconclusive; further: nearly all actives have a fitted effect of over 45% in size
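PC12 cells stably carrying ecdysone-inducible Htt exon 1 (Q103)–GFP were induced with 100 nM tebufenozide (final) alongside library compounds in a dose series. Cytoprotection was scored as retained ATP by ATPlite luminescence.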
HPGD block: blocks human HPGD enzyme activity. purified HPGD, NADH fluorescence kinetic, PGE2 substrate. P15428. 4.3% of 150,000 active. Potency, µM, usual class: inhibitors
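NADH formation kinetics: reaction with 30 uM PGE2 and 1 mM NAD+ (final), 20 nM enzyme, Tris-HCl pH 8 with Tween 20, after 15 min compound preincubation at room temperature. Fluorescence change, last versus first of five reads.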
ALDH1A1 inh: ALDH1A1 (human) enzyme inhibition | P00352 | Purified ALDH1A1, NADH fluorescence, propionaldehyde substrate | Potency, µM (top dose mostly 75.3 µM), most hits filed as inhibitors | 7.3% of 220,000 active | AID 1030
Target sequence (P00352 whole entry, looked up): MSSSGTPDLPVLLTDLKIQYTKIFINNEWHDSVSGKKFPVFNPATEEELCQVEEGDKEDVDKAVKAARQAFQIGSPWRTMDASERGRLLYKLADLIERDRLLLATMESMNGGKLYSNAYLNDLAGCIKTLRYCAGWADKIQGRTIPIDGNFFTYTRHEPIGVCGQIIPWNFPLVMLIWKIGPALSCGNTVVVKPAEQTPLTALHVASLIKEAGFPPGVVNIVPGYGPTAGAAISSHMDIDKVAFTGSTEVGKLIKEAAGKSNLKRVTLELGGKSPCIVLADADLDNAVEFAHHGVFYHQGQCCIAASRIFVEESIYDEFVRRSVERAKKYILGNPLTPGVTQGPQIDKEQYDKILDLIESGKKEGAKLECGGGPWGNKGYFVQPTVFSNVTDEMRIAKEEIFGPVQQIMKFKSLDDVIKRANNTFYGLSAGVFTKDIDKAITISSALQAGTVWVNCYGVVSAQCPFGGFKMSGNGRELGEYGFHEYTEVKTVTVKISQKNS
Hits are given with their value; ! = not active in a repeat; [ ] = dose if it differs, or a comment. In the library only some 9.2% were active in any assay of this set; here they are far more common. Unless noted, the call rests on the fitted dose curve; in most records, active means well fitted inhibition curve with a large enough effect (not every such curve was filed as active); inconclusive means small, poorly fitted or top-dose-only effect, or another doubt; inactive means no such curve, though single readings can be large or run the other way.

Screening Cc1ccc(OCCNC(=O)c2cncc(Br)c2)cc1C returned JMJD2E inh inactive, HTT aggregate inconclusive, LMNA splice mod inconclusive, HTT ATP protect inactive, HPGD block inactive and ALDH1A1 inh inactive.
For O=C(Nc1ccccc1C(=O)O)/C(=C/c1ccc([N+](=O)[O-])cc1)NC(=O)c1ccc(Br)o1 the results were JMJD2E inh inactive, HTT aggregate inactive, HTT ATP protect inactive and ALDH1A1 inh 10µM.
For CCOC(=O)c1sc(=S)n(-c2cc(OC)ccc2OC)c1N the results were JMJD2E inh inactive, HTT aggregate inactive, LMNA splice mod inactive, HTT ATP protect inactive[10 µM], HPGD block 3.5µM and ALDH1A1 inh 3.2µM.
For O=C(CCSc1nc(-c2ccco2)cc(C(F)(F)F)n1)N1CCN(c2ccccn2)CC1 the results were JMJD2E inh inactive, HTT aggregate inactive, LMNA splice mod inconclusive, HTT ATP protect inactive, HPGD block inactive and ALDH1A1 inh inconclusive.
N#Cc1c(NC(=O)C2CC(Cl)=CCC2C(=O)O)sc2c1CCCC2 (stereo not given) was read as JMJD2E inh inactive and ALDH1A1 inh 17.8µM.
`COCCCNC(=O)c1cc2cc(Br)ccc2oc1=O` gave JMJD2E inh inactive and ALDH1A1 inh inconclusive.
COc1ccc(CNC(=O)c2ccc3c(c2)N(Cc2ccccc2C)C(=O)c2ccccc2S3=O)cc1 (stereo not given) was read as LMNA splice mod inactive.
COc1cc(O)c(C(=O)c2ccccc2)cc1O was read as JMJD2E inh inconclusive, LMNA splice mod inconclusive, HPGD block 4.5µM and ALDH1A1 inh inactive.
`CCS(=O)(=O)n1nc(-c2ccccc2)nc1NCc1ccco1` gave JMJD2E inh inactive, HTT aggregate inactive, LMNA splice mod inactive, HTT ATP protect inactive[10 µM], HPGD block inactive and ALDH1A1 inh inactive.
CNC(=O)c1c(NC(=O)c2ccc(S(=O)(=O)N3CCCC(C)C3)cc2)sc2c1CCC2 (stereo not given) was read as LMNA splice mod inactive.
COC(=O)c1sc(NC(=O)c2cccc([N+](=O)[O-])c2)c(C(N)=O)c1C was read as JMJD2E inh inactive, HTT aggregate inactive, LMNA splice mod inconclusive, HPGD block 28.2µM and ALDH1A1 inh 10µM.
`COc1ccc(C(=O)NCC(=O)Nc2cccc(S(=O)(=O)NCc3ccco3)c2)cc1OC` gave JMJD2E inh inactive, HTT aggregate inactive, LMNA splice mod inactive, HTT ATP protect inactive[10 µM] and ALDH1A1 inh 20µM.
Cc1ccc(O)c(C(=O)c2cnn(C(=O)COc3ccc(Cl)cc3)c2)c1 was read as JMJD2E inh inactive, HTT aggregate 5.6µM, LMNA splice mod inactive, HTT ATP protect inactive[10 µM], HPGD block inactive and ALDH1A1 inh 1.8µM.
`C1CCN2C[C@@H]3C[C@@H](CN4CCCC[C@H]34)[C@H]2C1` gave JMJD2E inh inactive, HTT aggregate inactive, LMNA splice mod inconclusive, HTT ATP protect inactive, HPGD block inactive and ALDH1A1 inh inactive.
For Cc1cc(NC(=O)c2cnn3c(C(F)F)cc(C4CC4)nc23)no1 the results were JMJD2E inh inactive, HTT aggregate inactive, LMNA splice mod inactive, HTT ATP protect inactive, HPGD block inactive and ALDH1A1 inh 5µM.
`CC1(C)CC(=O)C=C(OC(=O)c2ccc(Cl)cc2)C1` gave JMJD2E inh inactive, HTT aggregate inactive, LMNA splice mod inactive, HTT ATP protect inactive[10 µM], HPGD block 14µM and ALDH1A1 inh inactive.
Screening CCOc1cc(/C=C2\C(=O)N(CCc3ccc(OC)c(OC)c3)C(C)=C2C(=O)OC)ccc1O returned JMJD2E inh inactive, HTT aggregate inconclusive, LMNA splice mod inactive, HTT ATP protect inactive[10 µM], HPGD block inconclusive and ALDH1A1 inh 11.2µM.
CC(CCc1ccccc1)NC(=O)C1CCN(C(=O)c2sccc2-n2cccc2)CC1 (stereo not given) was read as JMJD2E inh inactive, HTT aggregate inactive, LMNA splice mod inactive, HTT ATP protect inactive, HPGD block inactive and ALDH1A1 inh 0.35µM.
For CCN(CC)S(=O)(=O)c1ccc(-c2csc(C)n2)cc1 the results were JMJD2E inh inactive, HTT aggregate inactive, HTT ATP protect inactive and ALDH1A1 inh 25.1µM.
For COc1ccc(NC(=O)Nc2nnc(-c3ccncc3)s2)cc1 the results were JMJD2E inh inconclusive, HTT aggregate 20µM, LMNA splice mod inactive, HTT ATP protect inactive and ALDH1A1 inh inactive.
For O=C(CSc1ncn(-c2ccccc2)n1)Nc1nc2ccccc2s1 the results were JMJD2E inh inactive, HTT aggregate inactive, LMNA splice mod inactive, HTT ATP protect inactive, HPGD block 22.4µM and ALDH1A1 inh 12.6µM.
Cc1nc2sc3c(c2c(=O)[nH]1)CCCC3 was read as JMJD2E inh inactive, HTT aggregate inactive[9.22 µM], HTT ATP protect inactive[10 µM], HPGD block inactive and ALDH1A1 inh inactive[13.5 µM].
Screening Cc1cccc(NC2SC(=O)N(c3ccccc3)C2=O)c1 (stereo not given) returned JMJD2E inh inactive, HTT aggregate inactive, LMNA splice mod inactive, HTT ATP protect inactive, HPGD block inactive and ALDH1A1 inh 1.3µM.
`Cc1ccc(Cn2c(CO)cnc2SCC(=O)NCc2ccccc2Cl)cc1` gave LMNA splice mod inactive.
`COc1cc(NC(=O)C2CCCN2S(=O)(=O)c2cccc3cccnc23)cc(OC)c1OC` (stereo not given) gave JMJD2E inh inactive, HTT aggregate inactive, LMNA splice mod inactive, HTT ATP protect inactive, HPGD block inactive and ALDH1A1 inh inactive.
For Fc1ccc(COc2ccccc2CNCc2ccncc2)cc1 the results were JMJD2E inh inactive, HTT aggregate inactive, LMNA splice mod inconclusive, HTT ATP protect inactive[10 µM], HPGD block inactive and ALDH1A1 inh inconclusive.
For COc1cccc(CSCC(=O)O)c1 the results were HTT ATP protect inactive[10 µM], HPGD block inactive and ALDH1A1 inh inactive[13.5 µM].
`CCOC(=O)C1CCCN(C(=O)c2cc3c(C)nc4ccccc4c3o2)C1` (stereo not given) gave JMJD2E inh inactive, HTT aggregate inactive, LMNA splice mod inactive, HTT ATP protect inactive[10 µM], HPGD block inactive and ALDH1A1 inh inactive.
Screening CCN(CC)S(=O)(=O)c1cccc(NC(=O)c2cc3ccccc3o2)c1 returned JMJD2E inh inactive, HTT aggregate inactive, LMNA splice mod inconclusive, HTT ATP protect inactive, HPGD block inactive and ALDH1A1 inh 22.4µM.
For Cc1c2cccc(Sc3ccccc3)c2c2c3c(cccc13)[S+](c1ccccc1)C2 (stereo not given) the results were HTT ATP protect inactive[10 µM], HPGD block inactive and ALDH1A1 inh inactive[13.5 µM].
For CC(=O)c1ccc(N2C(=O)N(Cc3ccc(F)cc3)c3ccccc3S2(=O)=O)cc1 the results were LMNA splice mod inactive.

Compound activity as filed in PubChem.
